The record followed here is ChEMBL document CHEMBL3988442, “University of Dundee, Small-Polar-MMV Screening Library” (2021).

The structures appear in SMILES notation. About 13,000 (27%) of roughly 48,000 compounds showed an effect of 50% or more. This is one part of the list.

The test system of the assay is Wolbachia pipientis. The assay is described as follows: Anti-Wolbachia Cell-Based Screen. It is filed as functional. More on the design: scale not given: in the data most compounds retested in dose-response had high values. The conditions noted are these: 5 µM.
For `COc1cc(C(C)=O)ccc1SCC(=O)Nc1cc(C)n[nH]1`, the “Percent Effect” value turned out to be 8.192%. The result for `Cc1cc(NC(=O)NCCc2cccnc2)n(C)n1` reads -22.8%; that for `Cc1ccc(S(=O)(=O)N2CCn3nc(C)nc3C2)c(Cl)c1`, 0.9769%; that for `COCCN1C[C@@H](C)[C@@]2(COCCN(C(=O)c3ccoc3)C2)C1`, 1.711%. The result for `c1cnn(-c2ccc(CN3CCOC(Cn4cncn4)C3)cc2)c1` (centres undefined) reads -5.555%; that for `CCn1ccnc1CN1CCN(C(C)C(=O)N2CCC(C)CC2)CC1` (centres undefined), 15.17%; that for `CCOCC(=O)N(Cc1ccccn1)Cc1ccccc1C`, -6.914%. As to `O=C(C[C@@H]1COC[C@H]2CN(Cc3ccncc3)C[C@@H]12)N1CCOCC1.O=C(O)C(F)(F)F.O=C(O)C(F)(F)F`, the “Percent Effect” value came out at 3.799%. Turning to `COc1cccc(CNC(=O)N2CCN3CCNC(=O)C3C2)c1` (centres undefined), the “Percent Effect” value is -4.227%. `CC[C@H](C)[C@H](N)C(=O)N1CC(=O)c2sc(Nc3ccc(F)cc3)nc2C1`: the “Percent Effect” value is given as 106.2%. Take `Cc1ncc2c(n1)CCCC2NC(=O)c1ccccc1Cn1cncn1` (centres undefined): the “Percent Effect” value is recorded as -4.956%. With `CS(=O)(=O)c1nccn1Cc1ccc(Cl)cc1` the figure was -5.692%; with `O=C(Nc1nccs1)N1CCCC(N2CCNC2=O)C1` (centres undefined), -14.98%; with `COC1CN(C(=O)CC2CCCC2)CCC(=O)N(C)c2ccccc21` (centres undefined), 101.3%. With `Cc1cnc(C)c(N2CCC(c3nnc(CN(C)C)n3C3CC3)CC2)n1` the figure was 5.849%. With `Cc1cc(CN2CCN(C(=O)C(C)C)[C@@H]3CS(=O)(=O)C[C@@H]32)ccc1F`, the “Percent Effect” value came to -3.716%.

Regarding `CCn1cnnc1CNC(=O)N1CCN(CCc2ccccc2)CC1`, the “Percent Effect” value amounted to 119.3%. Consider `COc1ccc(Cl)cc1C(=O)NCCNc1cnccn1`, for which the “Percent Effect” value is recorded as 117.3%. With `COc1ccc(-c2cc(=O)n3c(n2)CCCCC3)cc1` the figure was 99.63%; with `Cc1nnc([C@@H]2CCO[C@@H]3CCN(C(=O)Cc4ccsc4)C[C@@H]32)o1`, -11.03%. With `Cc1cnc(C)c(N2CCC(Cc3ccccc3Cl)(C(=O)O)CC2)n1` the figure was 2.277%; with `CC(C)C(=O)N1CCc2nc(C(=O)Nc3cccnc3)sc2CC1`, 0.3042%; with `Cc1cc(C)nc(N2CCC(c3cccc(CCC(=O)O)n3)CC2)n1`, 80.96%. In the case of `CN(C)C(=O)N1C[C@H]2CC[C@@H]1CN(C1Cc3ccccc3C1)C2`, the “Percent Effect” value is listed as 7.395%.
